Records with an inconclusive call do not appear. Activity calls are given as the source filed them. Calls come from the whole dose curve; as a rule, active = well fitted cell-killing curve with a large enough effect; inconclusive = small, poorly fitted or top-dose-only effect, or effect the other way; inactive = no such curve, though single readings can be large or run the other way.
Potency is the fitted concentration of half-maximal effect.

The assay in a line: Quantitative High-Throughput drug screen in 47 multiple myeloma cell lines against the NCATS MIPE library collection: U266_ATCC cell viability assay (AID 1919864). Note: nearly all actives have a fitted effect of over 35% in size. The settings on record: U266 myeloma viability, CellTiter-Glo ATP luminescence, 48 h; series mostly up to 45.8 µM. The source says: PI: Beverly A. Mock Ph.D.
Laboratory of Cancer Biology and Genetics,
Center for Cancer Research, National Cancer Institute,
National Institute of Health, Bethesda, Maryland
Drug resistance and disease progression are common in multiple myeloma (MM) patients, underscoring the need for new therapeutic combinations. […] We hypothesized that effective combinations would reduce MYC expression and enhance p16 activity. […] These preclinical data identify potentially useful drug combinations for evaluation in drug-resistant MM and reveal potential mechanisms of combined drug sensitivity.
Described herein is the primary MIPE qHTS used to cherrypick compounds. Validated compounds were then further tested for potential synergistic activiy.
[1] Peat TJ, Gaikwad SM, Dubois W, Gyabaah-Kessie N, Zhang S, Gorjifard S, Phyo Z, Andres M, Hughitt VK, Simpson RM, Miller MA, Girvin AT, Taylor A, Williams D, D'Antonio N, Zhang Y, Rajagopalan A, Flietner E, Wilson K, Zhang X, Shinn P, Klumpp-Thomas C, McKnight C, Itkin Z, Chen L, Kazandijian D, Zhang J, Michalowski AM, Simmons JK, Keats J, Thomas CJ, Mock BA. Drug combinations identified by high-throughput screening promote cell cycle transition and upregulate Smad pathways in myeloma. Cancer Lett. 2023 Aug 1;568:216284. doi: 10.1016/j.canlet.2023.216284. Epub 2023 Jun 24. PMID: 37356470; PMCID: PMC10408729.
SEQUENCE No. (e.g., 1, 2, 3, etc.); […] (e.g., Cells, Incubation, Reagent, etc.); VALUE and DESCRIPTION.
1; Cells; 5 uL; white, solid bottom 1536-well Greiner assay plate.
2; Compounds; 23 nL; Kalypsis pin tool (Wako USA) equipped with a 1536-well pin head to transfer to the assay plates.
3; Incubation; 48 hours; 37C incubation.
4; Reagent;5uL; CellTiter Glo (Promega).
5; Detector; 425V; Luminescence; Viewlux PerkinElmer.
NOTES (numbers refer to Sequence numbers above)
1. The cell-based screening methods employed in this study were like those previously published. Briefly, the corresponding myeloma cell lines were screened in 1,536-well plates with 500 cells, 5-uL per well for inhibition of cell viability (assessed by measuring ATP levels with CellTiterGlo).
2. NCATS MIPE 4.0 library of approved and investigational drugs were added using the Kalypsis pin tool. Wells treated with DMSO only for 100% viability and media only for 0% viability were used as controls.
3. The assay plates were covered and incubated for 48 hours in a 37C, 5% CO2 incubator with controlled humidity.
4. After 48 hours, CellTilter-GloTM luminescent substrate mix (Promega) reagent was added to the assay plate and plates we incubated for 5 min at room temperature.
5. Signal was measured as median relative luminescence units on a ViewLux (PerkinElmer) multiplate reader.
[1] Heske CM, Davis MI, Baumgart JT, Wilson K, Gormally MV, Chen L, Zhang X, Ceribelli M, Duveau DY, Guha R, Ferrer M, Arnaldez FI, Ji J, Tran HL, Zhang Y, Mendoza A, Helman LJ, Thomas CJ. Matrix Screen Identifies Synergistic Combination of PARP Inhibitors and Nicotinamide Phosphoribosyltransferase (NAMPT) Inhibitors in Ewing Sarcoma. Clin Cancer Res. 2017 Dec 1;23(23):7301-7311. doi: 10.1158/1078-0432.CCR-17-1121. Epub 2017 Sep 12. PMID: 28899971; PMCID: PMC6636827.
(ATP-based viability assays read luminescence as a measure of living cells.)
For `Nc1cccc2c1C(=O)N(C1CCC(=O)NC1=O)C2=O` (stereo not given), the Potency entry is “inactive”. The value for `Cc1ccc(-n2[nH]c(C)c(N=Nc3cccc(-c4cccc(C(=O)O)c4)c3O)c2=O)cc1C` was 20.9 µM (active); that for `C=CC(=O)N1CCc2ccc(-n3c(=O)ccc4cnc5ccc(-c6cnn(C)c6)cc5c43)cc21` was 3.32 µM (active); that for `Oc1ccc(-c2ccc(-c3cc(Nc4cccc(CNC5CC5)c4)n[nH]3)cc2)c(O)c1` was 5.26 µM (active). Regarding `C[C@]12C=CC(=O)N[C@@H]1CC[C@H]1[C@H]3CC[C@@H](C(=O)Nc4cc(C(F)(F)F)ccc4C(F)(F)F)[C@@]3(C)CC[C@@H]12`, the Potency result was “inactive”. The value for `COc1ccc(S(=O)(=O)Nc2cccnc2Nc2ccc(O)cc2)cc1` was 1.05 µM (active); that for `CCCCCCCCCCCC(CC1OC(=O)C1CCCCCC)OC(=O)C(CC(C)C)NC=O` (stereo not given) was “inactive”. The result for `CC(=O)SCC(Cc1ccccc1)C(=O)NCC(=O)OCc1ccccc1` (stereo not given) reads 1.32 µM (active); that for `OCc1ccccc1O[C@@H]1O[C@H](CO)[C@H](O)[C@H](O)[C@H]1O`, “inactive”.

Turning to `C=CC(=O)Nc1cc(NC(=O)c2ccc(C)c(NC(=O)c3ccno3)c2)cc(C(F)(F)F)c1`, the Potency is 20.9 µM (active).

Regarding `CN(C)c1ccc(C(=O)NCCCCCCC(=O)NO)cc1`, the Potency was 1.18 µM (active). As for `CCOC(=O)[C@@H](N)Cc1ccc(-c2cc(O[C@H](c3ccc(Cl)cc3-n3ccc(C)n3)C(F)(F)F)nc(N)n2)cc1`, the Potency is 23.5 µM (active). For `NS(=O)(=O)OC[C@@H]1C[C@@H](n2ccc3c(N[C@H]4CCc5ccccc54)ncnc32)C[C@H]1O`, the Potency was 8.33 µM (active). The result for `CC(C)c1cnn2c(NCc3ccccc3)cc(NCCCCCCN)nc12` reads 2.64 µM (active). For `Oc1cc2c(cc1O)C1c3ccc(O)c(O)c3OCC1(O)C2` (stereo not given), the Potency entry is “inactive”. The result for `CC1(C)O[C@@H]2C[C@H]3[C@@H]4CCC5=CC(=O)C=C[C@]5(C)[C@@H]4[C@@H](O)C[C@]3(C)[C@]2(C(=O)CO)O1` reads “inactive”. The value for `CC(=O)N1CCN(c2ccc(OCc3nn(C)c(C)c3-c3cccc4c(CCCOc5cccc6ccccc56)c(C(=O)O)n(Cc5cccnc5)c34)cc2)CC1` was 0.526 µM (active); that for `CC(=O)[C@]1(O)Cc2c(O)c3c(c(O)c2[C@@H](O[C@H]2C[C@H](N)[C@@H](O)[C@H](C)O2)C1)C(=O)c1ccccc1C3=O` was 0.264 µM (active). The result for `Cc1cnn(C)c1C(=O)Nc1cc(Nc2ccc3c(C=Cc4ccccn4)n[nH]c3c2)ccc1F` reads 20.9 µM (active). As to `O=C(Nc1ccc(Oc2ccnc3[nH]ccc23)c(F)c1)c1cccn(-c2ccc(F)cc2)c1=O`, the Potency entry was “inactive”. The value for `C=C1C[C@@]2(O)O[C@@]3(C[C@H]2C(C)C)[C@H](C)CC[C@H]13` was “inactive”; that for `COc1ccc(Nc2cc(-c3cnc(N)nc3)nc(N3CCOCC3)n2)cn1` was 11.8 µM (active); that for `O=C(c1ccc(F)cc1)N1CCC[C@H](c2nc(-c3ccc(F)cc3)no2)C1` was “inactive”.

Turning to `CC(N[C@H]1CCCC[C@H]1NC(=O)c1ccc(Cl)cc1)c1cccc2ccccc12` (stereo not given in full), the Potency entry is “inactive”. As for `COC(=O)C1C2CC3c4[nH]c5cc(OC)ccc5c4CCN3CC2CC(OC(=O)c2cc(OC)c(OC)c(OC)c2)C1OC` (stereo not given), the Potency was 23.5 µM (active).

Turning to `COc1ccc(C[C@@H](C)[C@@H](C)Cc2ccc(OC)c(OC)c2)cc1OC`, the Potency was 0.935 µM (active).

Consider `CS[C@H]1SC[C@@H]2C(=O)N(C)[C@H](C(C)C)C(=O)OC[C@H](NC(=O)c3cnc4ccccc4n3)C(=O)N[C@H](C)C(=O)N(C)[C@@H]1C(=O)N(C)[C@H](C(C)C)C(=O)OC[C@H](NC(=O)c1cnc3ccccc3n1)C(=O)N[C@H](C)C(=O)N2C`, for which the Potency is 0.0066 µM (active). The result for `Cc1cc(Nc2ncc3c(n2)N(C)C(=O)N(c2cc(NC(=O)c4cccc(C(F)(F)F)c4)ccc2C)C3)n(C)n1` reads 1.32 µM (active); that for `FC(F)(F)c1ccc(Nc2nc3ccc(Oc4ccnc(-c5ncc(C(F)(F)F)[nH]5)c4)cc3[nH]2)cc1`, 13.2 µM (active). As for `COc1cc(O)c2c(c1)C1OC1C[C@H](O)[C@H](O)C(=O)C=CC[C@H](C)OC2=O` (stereo not given in full), the Potency was 4.69 µM (active). The result for `C[C@]12CC[C@@H]3c4ccc(O)cc4CC[C@H]3[C@H]1CC[C@H]2O` reads 6.62 µM (active); that for `O=C(Nc1cccc(Nc2ncc(Br)c(NCCc3cnc[nH]3)n2)c1)N1CCCC1`, 16.6 µM (active); that for `Cc1ccc2nc(NCCN)c3ncc(C)n3c2c1`, 3.72 µM (active). In the case of `CCN(CC)Cc1ccc2cc(COC(=O)Nc3ccc(C(=O)NO)cc3)ccc2c1`, the Potency was 0.662 µM (active). Take `CCOc1cc2ncc(C#N)c(Nc3ccc(OCc4ccccn4)c(Cl)c3)c2cc1NC(=O)C=CCN(C)C`: the Potency was 13.2 µM (active).

Regarding `CC(C)(O)[C@H]1CC[C@@](C)([C@H]2[C@@H](O)C[C@@]3(C)[C@@H]4C[C@H](O[C@@H]5O[C@H](CO)[C@@H](O)[C@H](O)[C@@H]5O)[C@H]5C(C)(C)[C@@H](O[C@@H]6OC[C@@H](O)[C@H](O)[C@@H]6O)CC[C@@]56C[C@@]46CC[C@]23C)O1`, the Potency result was “inactive”. The value for `CC(C)N1[N]C(=C2C=c3cc(O)ccc3=N2)c2c(N)ncnc21` was 4.18 µM (active); that for `O=C(C=Cc1ccc(CN(CCO)CCc2c[nH]c3ccccc23)cc1)NO` was 0.264 µM (active). In the case of `NC(=O)c1cccc(-c2cccc(OC(=O)NC3CCCCC3)c2)c1`, the Potency result was “inactive”. `CCN(CC)CCNC(=O)c1c(C)[nH]c(C=C2C(=O)Nc3ccc(F)cc32)c1C`: the Potency is 3.4 µM (active).

The values are drawn from PubChem BioAssay (NCATS).
